# System: Plasmodium falciparum NF54-HGL (transmission to Anopheles stephensi)
# Assay: percentage of barcode signal found in uninfected mosquitoes (transmission-blocking activity); higher = stronger blocking of transmission to mosquito, active = 80 or more
# Details: 20 µM; gametocyte preincubation time 24 h; readout time post-feed 8 days
# Method: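 The mixture was fed to Anopheles stephensi in 96-well plates as blood meals tagged with DNA-barcoded Asaia bacteria. Eight days later, mosquitoes were classed infected or uninfected by luminescence (mean + 5 SD of unfed controls). Barcodes were quantified by Luminex MagPlex-TAG in the pooled uninfected and infected Asaia cultures, background-corrected, and the score is % of barcode signal in uninfected mosquitoes = 100*Iu/(Iu+Ii).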
row,SMILES,percentage of barcode signal found in uninfected mosquitoes
1,CCC(Sc1nc2ccccc2o1)C(=O)Nc1nnc(C)s1 (centres undefined),-0.757% (inactive)
2,CN1CCN(S(=O)(=O)c2ccc(-c3ccc4c(Nc5ncc(Cl)cn5)ccnc4c3)cc2)CC1,50.8% (inactive)
3,O=C(N[C@H](Cc1ccccc1)C(=O)Nc1ccccc1N1CCOCC1)c1cccs1,13.5% (inactive)
4,CCc1ccc(S(=O)(=O)Nc2cc(CN3CCN(CCC(C)C)CC3)ccc2C)cc1,22.9% (inactive)

# Reference: the supplement of paper PMC8726507
